Our source for the Potency, activity change, positive = activation and outcome values is PubChem BioAssay (Tox21).

A number with no mark means an inactive call. Records with an inconclusive call do not appear. Active and inactive are the calls of the source. Unless noted, calls come from the whole dose curve; as a rule, active = well fitted curve in the direction sought with a large enough effect in the repeat runs; inconclusive = weak or mixed curves; inactive = no such curve, though single readings can be large; an effect the other way counts as inactive or inconclusive.

Test [1] in a line: qHTS assay to identify small molecule agonists of the constitutive androstane receptor (CAR) signaling pathway - cell viability counter screen (AID 1224836). Note: nearly all actives have a fitted effect of over 45% in size. The procedure, abridged: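 Counter screen multiplexed with the CAR reporter readout: HepG2 cells co-transfected with hCAR and the CYP2B6-2.2kb construct receive a 15-concentration compound series and 0.75 uM PK11195 (final), then CellTiter-Fluor fluorescence is read after 23 h.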
For orientation: Quantitative high-throughput screening tests each substance at several concentrations.

Test [2] in a line: qHTS assay to identify small molecule antagonists of the constitutive androstane receptor (CAR) signaling pathway - cell viability counter screen (AID 1224837). Note: nearly all actives have a fitted effect of over 45% in size. The procedure, abridged:
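To flag cytotoxic false antagonists, HepG2 hCAR/CYP2B6-2.2kb cells were treated 23 hr with 15-concentration compound series and 50 nM CITCO at 37 C/5% CO2; CellTiter-Fluor fluorescence was the measured end point.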

Test [3] addresses Nuclear receptor subfamily 1 group I member 3 (Homo sapiens) (UniProt Q14994). In words: qHTS assay to identify small molecule antagonists of the constitutive androstane receptor (CAR) signaling pathway (AID 1224838).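 Note: HepG2 cells stably expressing hCAR with CYP2B6 luciferase reporter stimulated by CITCO; nearly all actives have a fitted effect of over 40% in size.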 The procedure, abridged: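 Human hepatoma HepG2 cells expressing hCAR and a CYP2B6 promoter (2.2 kb) luciferase construct; compound titration (15 points) with 50 nM CITCO final, 24 h at 37 C/5% CO2; luminescence via ONE-Glo after 30 min at room temperature.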

Test [4] shares this target. In words: qHTS assay to identify small molecule agonists of the constitutive androstane receptor (CAR) signaling pathway (AID 1224839). Note: nearly all actives have a fitted effect of over 15% in size. Note: potency is the fitted concentration of half-maximal effect. A digest of the protocol: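 A 15-concentration quantitative screen uses HepG2 cells co-transfected stably with human CAR and CYP2B6-2.2kb reporter. Treatment lasts 24 h with 0.75 uM PK11195 final present; ONE-Glo luminescence is the signal.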

Test [5] can be described thus: qHTS assay to identify small molecule antagonists of the estrogen related receptor signaling pathway with the pleiotropic PPARgamma coactivator (PGC) from Tox21 10K library - cell viability counter screen (AID 1224840; active = well fitted cell-killing curve with a large enough effect in the repeat runs, not every such curve was filed as active; note: nearly all actives have a fitted effect of over 40% in size). A digest of the protocol: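 Seeded PGC/ERR cells (2,000/well, 6 h, 37 C/5% CO2) get compound by pin tool; 17.5 h incubation at 37 C; CellTiter-Fluor added, 30 min, fluorescence measured.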

Test [6] can be described thus: qHTS assay to identify small molecule agonists of the estrogen related receptor signaling pathway with the pleiotropic PPARgamma coactivator (PGC) from Tox21 10K library (AID 1224842). Note: nearly all actives have a fitted effect of over 15% in size. The procedure, abridged: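 PGC/ERR reporter cells (NTP line) were seeded 2,000 per well, rested 6 h at 37 C/5% CO2, then pin-dosed with compounds in DMSO for 18 h at 37 C; luciferase read by One-Glo luminescence after 30 min at room temperature.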

In test [7] the target is Thyrotropin receptor (Homo sapiens) (UniProt P16473). The test can be described thus: qHTS assay to identify small molecule agonists of the thyroid stimulating hormone receptor (TSHR) signaling pathway (AID 1224843; calls by dose curve; note: nearly all actives have a fitted effect of over 45% in size). A digest of the protocol: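 Using 15 concentrations per compound in triplicate, cAMP production was monitored in TSHR-HEK293 cells after 30 min compound incubation at RT; HTRF reagents followed, with fluorescence intensity recorded after 1 h.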
Chain of Thyrotropin receptor (Homo sapiens) (P16473 whole entry, looked up): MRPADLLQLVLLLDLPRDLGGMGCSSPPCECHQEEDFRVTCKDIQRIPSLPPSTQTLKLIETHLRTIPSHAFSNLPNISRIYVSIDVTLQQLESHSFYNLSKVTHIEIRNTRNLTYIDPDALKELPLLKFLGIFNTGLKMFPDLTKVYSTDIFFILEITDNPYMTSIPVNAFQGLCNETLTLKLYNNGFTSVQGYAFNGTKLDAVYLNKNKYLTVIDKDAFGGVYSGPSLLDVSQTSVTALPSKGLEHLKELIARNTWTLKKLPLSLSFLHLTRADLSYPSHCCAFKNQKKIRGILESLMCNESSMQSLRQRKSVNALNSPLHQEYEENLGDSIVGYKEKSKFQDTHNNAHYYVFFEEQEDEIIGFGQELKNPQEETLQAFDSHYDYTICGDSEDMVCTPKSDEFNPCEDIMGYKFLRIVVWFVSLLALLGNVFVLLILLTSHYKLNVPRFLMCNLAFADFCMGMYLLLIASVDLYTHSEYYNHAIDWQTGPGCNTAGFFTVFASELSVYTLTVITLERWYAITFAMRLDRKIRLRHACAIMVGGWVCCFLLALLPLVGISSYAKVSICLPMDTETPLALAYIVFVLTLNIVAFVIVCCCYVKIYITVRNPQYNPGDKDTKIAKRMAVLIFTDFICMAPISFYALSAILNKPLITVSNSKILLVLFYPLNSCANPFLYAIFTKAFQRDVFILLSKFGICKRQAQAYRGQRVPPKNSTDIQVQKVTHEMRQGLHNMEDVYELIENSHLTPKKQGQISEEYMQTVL

Test [8] can be described thus: qHTS assay to identify small molecule agonists of H2AX (AID 1224845; active = well fitted activation curve with a large enough effect in the signal ratio in the repeat runs, not every such curve was filed as active; the % refers to the signal ratio). A digest of the protocol:
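Wild-type CHO-K1 cells plated overnight, then exposed 3 hr at 37C to compounds at 15 concentrations (0.76% DMSO). Lysed, then HTRF anti-pH2AX(S139)-cryptate/anti-H2AX-d2 detection after 24 hr at room temperature; emissions 665 and 620 nm.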

Test [9] can be described thus: qHTS assay to identify small molecule agonists of H2AX - cell viability counter screen (AID 1224847; calls by dose curve; note: nearly all actives have a fitted effect of over 30% in size; note: potency is the fitted concentration of half-maximal effect). A digest of the protocol:
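We seed wild-type CHO-K1 cells overnight, treat them for 3 hr at 37C with compounds in 15-concentration series, and quantify remaining viability by CellTiter-Glo luminescence.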

A short description of test [10]: qHTS assay to identify small molecule agonists of the estrogen related receptor (ERR) signaling pathway from Tox21 library (AID 1224849; calls by dose curve; note: nearly all actives have a fitted effect of over 15% in size). The following applies: ERR reporter cell line, ONE-Glo luciferase, 18 h; at 92.4 µM (top of the series) unless noted. The procedure, abridged:
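Tox21 compounds tested for ERR agonism in an NTP reporter cell line: 18 h treatment at 37 C, then ONE-Glo luminescence.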

A short description of test [11]: qHTS RealTime-Glo MT Cell Viability Assay in HepG2 cells - 24 hour (AID 1224867). Note: nearly all actives have a fitted effect of over 50% in size. A digest of the protocol:
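HepG2 cells were seeded at 600 cells/well together with NanoLuc luciferase and a cell-permeant prosubstrate, preincubated 5 h at 37 C/5% CO2, then pin-dosed with compounds in DMSO. Nonlytic luminescence from viable cells was read at each time point.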

A short description of test [12]: A CellTox Green Cytotoxicity Assay to monitor cytotoxicity in HEK293 cells - 0 hour (AID 1224869). Note: nearly all actives have a fitted effect of over 50% in size. A digest of the protocol:
(§1)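 Tox21 screen in HEK293: membrane-impermeant cyanine dye fluoresces on binding dead-cell DNA; compound pinned 5 h post-seeding, plates held at 37 C, signal read repeatedly through 40 h.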

A short description of test [13]: qHTS RealTime-Glo MT Cell Viability Assay in HepG2 cells - 40 hour (AID 1224870). Note: nearly all actives have a fitted effect of over 50% in size. A digest of the protocol:
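HepG2 cells mixed with RealTime-Glo MT reagents (NanoLuc plus cell-permeant prosubstrate) were seeded at 600 cells/well, incubated 5 h at 37 C/5% CO2, then pinned with compounds in DMSO; nonlytic luminescence tracked viability during 40 h treatment.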

A short description of test [14]: qHTS RealTime-Glo MT Cell Viability Assay in HEK293 cells - 16 hour (AID 1224872). Note: top concentration of the series differs between compounds; nearly all actives have a fitted effect of over 50% in size. A digest of the protocol: (§2)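 HEK293 cells were seeded at 600 cells/well together with NanoLuc luciferase and cell-permeant prosubstrate, preincubated 5 h at 37 C/5% CO2, then given compound in DMSO by pintool. Luminescence from viable-cell prosubstrate reduction was read repeatedly over 40 h.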

Test [15] can be described thus: qHTS assay to identify small molecule agonists of the hypoxia (HIF-1) signaling pathway - cell viability counter screen (AID 1224844; calls by dose curve; note: nearly all actives have a fitted effect of over 50% in size). The procedure, abridged:
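HRE-bla ME-180; 0.5% dFBS; cpd 17 h, 37C, 5% CO2; CellTiter-Glo lum., 30 min RT, post-FRET read, same wells.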

Test [16] in a line: qHTS assay to identify small molecule agonists of the hypoxia (HIF-1) signaling pathway (AID 1224846; active = well fitted activation curve with a large enough effect in the signal ratio in the repeat runs, not every such curve was filed as active; the % refers to the signal ratio). The procedure, abridged: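 Reporter induction in HRE-bla ME-180 cells is taken as agonism: cells sit 5 hrs after plating, receive compounds or DMSO only, incubate 17 hrs at 37C under 5% CO2, and are loaded with CCF4-AM for beta-lactamase FRET measurement.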
Test [17] in a line: A CellTox Green Cytotoxicity Assay to monitor cytotoxicity in HEK293 cells - 40 hour (AID 1224871). Note: nearly all actives have a fitted effect of over 45% in size. The procedure, abridged: as §1
Test [18] can be described thus: qHTS RealTime-Glo MT Cell Viability Assay in HEK293 cells - 32 hour (AID 1224868). The procedure, abridged:
as §2
% is set by controls: 0 for no effect and ±100 for the full control effect.

Chain of Nuclear receptor subfamily 1 group I member 3 (Homo sapiens) (Q14994 whole entry, looked up): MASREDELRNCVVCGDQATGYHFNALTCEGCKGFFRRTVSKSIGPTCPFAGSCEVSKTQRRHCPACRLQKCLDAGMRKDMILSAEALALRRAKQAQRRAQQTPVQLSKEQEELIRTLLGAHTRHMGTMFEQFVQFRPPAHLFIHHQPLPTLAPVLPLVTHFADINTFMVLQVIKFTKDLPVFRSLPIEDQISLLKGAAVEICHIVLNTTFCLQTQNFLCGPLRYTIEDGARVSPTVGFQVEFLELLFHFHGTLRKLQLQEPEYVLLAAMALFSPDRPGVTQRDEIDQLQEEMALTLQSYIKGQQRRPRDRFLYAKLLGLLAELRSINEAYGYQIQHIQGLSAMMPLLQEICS

Consider `C/C=C/C(=O)C1=C(C)CCCC1(C)C`, for which the Potency result in test [1], in [2], in test [3], in test [4], in test [5] and in test [6] was “inactive” in each case. Moreover, the Potency result in test [7], in test [8], in test [9], in test [11], in [12] and in [13] was “inactive” each time. Moreover, the Potency result in [14] is “inactive”. The activity change, positive = activation in test [10] is -5.63%.

For the compound `CCCC(O)C(O)CO` (configuration not stated), the Potency result in test [1], in [2], in test [3], in test [4], in test [5] and in test [7] was “inactive” each time. In addition, the Potency entry in test [15], in [9], in test [11], in test [12], in test [13] and in test [14] was “inactive” each time. In addition, the compound was classed as inactive in [16].

Consider `Cc1ccc(N)cc1O`, for which the Potency result in [1], in test [2], in test [3], in test [5], in test [15] and in test [11] was “inactive” each time. Besides, the Potency entry in [12], in test [13] and in test [17] was “inactive” throughout. Further, the Potency is 27.3 µM (active) in [4] and 101 µM (active) in test [9]. The outcome in test [16] was inactive.

On to `CCCCN(C)C`, for which the Potency result in test [1], in test [2], in test [3], in [4], in test [5] and in [7] was “inactive” in each case. Besides, the Potency result in [8], in test [9], in test [11], in test [18], in [12] and in test [14] was “inactive” in each case. Also, the outcome in [16] was inactive.

Regarding `OCCCS`, the Potency result in [1], in test [2], in test [3], in test [4], in test [5] and in test [7] was “inactive” each time. The Potency result in test [15], in [9], in test [11], in test [18], in [12] and in test [13] was “inactive” throughout. Besides, the Potency entry in test [14] is “inactive”.

As for `CC(C)(C)C1=CC(=O)C=C(C(C)(C)C)C1=O`, the Potency result in [1], in [2], in [3], in [4], in test [5] and in [7] was “inactive” each time. The Potency entry in test [15], in test [8], in test [9], in test [12] and in test [14] was “inactive” in each case. For the same compound, the compound was classed as inactive in test [16].

As to `O=C1OC(=O)c2ccc3c4c(ccc1c24)C(=O)OC3=O`, the Potency entry in test [1], in test [2], in [3], in [4], in test [5] and in test [7] was “inactive” throughout. Besides, the Potency entry in test [8], in [9], in [18], in test [17] and in test [14] was “inactive” throughout. For the same compound, the outcome in test [16] was inactive.

Turning to `CC(=O)O[C@@H]1C[C@@H]2CC[C@@]1(C)C2(C)C`, the Potency result in [1], in [2], in test [3], in test [4], in test [5] and in test [7] was “inactive” in each case. Besides, the Potency result in [15], in test [8], in test [9], in [11], in [18] and in [12] was “inactive” in each case. Also, the Potency entry in test [13], in [17] and in test [14] was “inactive” in each case.

Turning to `CCc1ccc(C)nc1`, the Potency entry in test [1], in [2], in test [3], in [4], in [5] and in [7] was “inactive” throughout. Moreover, the Potency result in test [15], in test [8], in [9], in test [11], in test [13] and in test [17] was “inactive” in each case. For the same compound, the Potency entry in test [14] is “inactive”.
